The results in this text go back to PubChem BioAssay.

Where “and” joins values, the source holds several entries; their conditions need not be identical. Equal entries are not always repeated. Calls of active or inactive are those of the source.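 The calls were made as follows, unless noted: active = inhibition at or above 50% relative to wild type and mutant plate controls; inactive = inhibition below 50%.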

A short description of assay [1]: inhibitors of TNFa-induced NFkB p65 translocation, primary screen, imaging, HUVEC, MLSMR starter and 10KST1 sets (AID 438;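 active = inhibition above 20% together with a positive visual image hit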;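 also: compound added about 3h40 before a 20 min TNFalpha stimulation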;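 as to inhibition: signal is the nuclear over cytoplasmic p65 intensity ratio per well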). The note with it: HUVEC TNFa-induced p65 nuclear translocation; cell count: measured here: nuclei count (cytotoxicity indicator), at 2.08 µM; inhibition: at 2 µM, stronger effect = higher value, 0% TNFa-plus-vehicle, 100% no-TNFa wells.
The nature of assay [2]: inhibitors of mutant huntingtin aggregation, primary screen, imaging, exon1htt(103Q)mCFP cells, high-content imaging (AID 483;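 active = visual image review flags a hit and inhibition of aggregation exceeds 20%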;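 also: compound exposure lasted 3 days before fixation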;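 as to nuclei count: percent of the per-plate median nuclei count of sample wells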). The note with it: exon1htt(103Q)mCFP cell line, aggregate imaging, at 2 µM; inhibition of aggregation: stronger effect = higher value; nuclei count: measured here: cell count, toxicity.
Assay [3] is described as follows: inhibitors of E-selectin induction by TNFa, primary screen, imaging, HUVEC, immunofluorescence, MLSMR starter and 10KST1 sets (AID 487;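 active = visually confirmed hit in the image check and inhibition above 20%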;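 as to inhibition: signal is fraction of cell area covered by stained E-selectin grains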;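 as to nuclei count: 100% = median nuclei count of all wells on the same plate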). The note with it: HUVEC TNFalpha-induced E-selectin immunofluorescence imaging, at 2 µM; inhibition: stronger effect = higher value; nuclei count: measured here: cell number, toxicity.
The nature of assay [4]: DUSP6 inhibitors restoring Erk phosphorylation by chemical complementation, primary imaging in DUSP6-transfected HeLa (AID 609;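 active = compounds giving at least 50% inhibition in the cell-based MKP-3 phosphatase rescue imaging test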;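 as to inhibition: phospho-Erk level distribution per well compared with pooled transfected vehicle control wells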). The note with it: HeLa MKP-3 transfected, phospho-Erk imaging KS statistic, at 10 µM, cells stimulated with TPA for 15 min.
In assay [5] the target is Dual specificity protein phosphatase 6 (Homo sapiens) (UniProt Q16828). The assay is described as above. The note with it: HeLa MKP-3 transfected, phospho-Erk imaging KS statistic; at 10 µM; stronger effect = higher value; cells stimulated with TPA for 15 min.
Sequence of Dual specificity protein phosphatase 6 (Homo sapiens) (Q16828 whole entry, looked up): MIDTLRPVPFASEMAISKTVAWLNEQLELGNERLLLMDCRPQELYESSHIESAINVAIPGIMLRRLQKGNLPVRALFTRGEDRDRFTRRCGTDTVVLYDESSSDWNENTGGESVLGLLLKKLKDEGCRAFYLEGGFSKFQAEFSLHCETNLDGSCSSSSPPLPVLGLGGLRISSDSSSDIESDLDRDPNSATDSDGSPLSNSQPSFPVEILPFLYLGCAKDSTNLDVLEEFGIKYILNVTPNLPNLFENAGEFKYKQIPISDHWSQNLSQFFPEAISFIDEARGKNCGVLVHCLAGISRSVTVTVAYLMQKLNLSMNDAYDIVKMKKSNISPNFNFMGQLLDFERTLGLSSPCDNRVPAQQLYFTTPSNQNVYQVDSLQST
The target in assay [6] is Voltage-gated potassium channel subunit beta-2 (Rattus norvegicus) (UniProt P62483). Nature of the assay: KvBeta enzyme negative modulators, primary screen, biochemical, NADPH fluorescence (AID 622;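 active = fluorescence slope higher than the sample average by over 3 SD, cut at about -0.22 in these data, passing the limit was not always enough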;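 also: slope of raw intensity against log time taken from 70 to 1610 s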). The note with it: recombinant KvBeta, 4-cyanobenzaldehyde reduction, at 10 µM, stronger effect = higher value.
Sequence of Voltage-gated potassium channel subunit beta-2 (Rattus norvegicus) (P62483 whole entry, looked up): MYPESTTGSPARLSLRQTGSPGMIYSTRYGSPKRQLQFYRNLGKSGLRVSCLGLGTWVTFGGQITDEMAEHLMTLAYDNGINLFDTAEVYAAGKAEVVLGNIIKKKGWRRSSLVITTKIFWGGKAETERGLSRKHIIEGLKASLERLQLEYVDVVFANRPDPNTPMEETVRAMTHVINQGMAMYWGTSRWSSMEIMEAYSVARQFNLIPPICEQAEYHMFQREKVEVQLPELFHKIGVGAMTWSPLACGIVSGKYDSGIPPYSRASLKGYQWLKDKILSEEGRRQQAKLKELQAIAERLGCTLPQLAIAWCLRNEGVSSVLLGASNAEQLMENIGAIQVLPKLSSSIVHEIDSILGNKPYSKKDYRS
Assay [7] shares this target. As to the kind of experiment: KvBeta positive modulators, primary screen, biochemical, NADPH fluorescence (AID 623;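 active = NADPH fluorescence slope more negative than the mean of all samples by about 3 SD, 99.7% confidence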;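 also: fluorescence intensity change per second fitted from 20 to 320 s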). The note with it: Recombinant KvBeta, NADPH fluorescence decrease slope, 10 min; at 10 µM; stronger effect = lower value.
The target in assay [8] is Alpha-2C adrenergic receptor (Homo sapiens) (UniProt P18825). As to the kind of experiment: modulators of alpha2C/GIRK thallium flux, primary screen, cell-based, HEK293 alpha2C/GIRK1/2 (AID 624;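 active = fluorescence slope after compound addition differing from the mean of all screened samples at 99.7% confidence, in either direction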;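 also: slope of fluorescence ratio to pre-addition baseline per second over 15 to 24 s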). The note with it: thallium flux BTC fluorescence, at 10 µM, actives lie on both sides.
Sequence of Alpha-2C adrenergic receptor (Homo sapiens) (P18825 whole entry, looked up): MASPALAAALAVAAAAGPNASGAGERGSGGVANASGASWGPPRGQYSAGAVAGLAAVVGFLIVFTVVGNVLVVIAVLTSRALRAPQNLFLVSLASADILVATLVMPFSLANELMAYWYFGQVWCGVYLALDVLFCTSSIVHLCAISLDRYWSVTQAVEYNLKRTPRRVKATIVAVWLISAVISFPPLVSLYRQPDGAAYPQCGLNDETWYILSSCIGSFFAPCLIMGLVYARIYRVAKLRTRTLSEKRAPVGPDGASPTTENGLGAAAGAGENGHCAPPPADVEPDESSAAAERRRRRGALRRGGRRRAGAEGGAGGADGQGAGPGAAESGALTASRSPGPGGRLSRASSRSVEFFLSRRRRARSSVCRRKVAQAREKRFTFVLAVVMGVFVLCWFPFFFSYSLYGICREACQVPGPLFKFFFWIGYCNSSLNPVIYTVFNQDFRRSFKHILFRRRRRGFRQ
Assay [9] is described as follows: inhibitors of larval lipid processing in zebrafish, primary screen, whole organism, PED6 fluorescence, gall bladder and intestine (AID 686;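 active = a full or partial loss of lipid-probe fluorescence in the fish gall bladder, intestine or both, judged by eye; inactive = no fluorescence loss, or compound toxic to the fish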;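 also: larvae 5 to 7 days old with five fish per well; signal comes from phospholipase A2 cleavage of quenched PED6 carried via bile; overnight exposure to compound and PED6 before scoring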). The note with it: Zebrafish larvae PED6 lipid processing, fluorescence scoring; screened at 20 µM (by protocol).
Assay [10] can be described thus: inhibitors of Chlamydomonas gravitaxis, primary screen, whole organism, Chlamydomonas reinhardtii, WT vs cilia-less mutant, absorbance, 96-well (AID 463189).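 Also: 0% = wild type cc124 cells in DMSO and 100% = ciliumless bld1 mutant cells.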 The note with it: OD600 absorbance, 2 days, at 10 µM, stronger effect = higher value.
Assay [11] is described as follows: inhibitors of Sendai virus-induced IRF3 signaling, primary screen, TLR/RLR signaling modifier project, cell-based, Sendai virus stimulus, luciferase, 10K MLSCN set (AID 602276;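 active = inhibition at or above 50% at 10 µM; inactive = inhibition below 50%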;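 also: firefly luciferase from ISG56 promoter only with Renilla not read in this screen; 0% = Sendai virus plus DMSO and 100% = medium plus DMSO without virus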). The note with it: HEK293 RL24 IRF3 luciferase reporter, at 10 µM, stronger effect = higher value.
Assay [12] in a line: inhibitors of poly I:C-induced TLR3 signaling, primary screen, cell-based, poly I:C stimulus, luciferase, 10K MLSCN set (AID 602277;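 active = inhibition of the reporter signal at or above 50%; inactive = inhibition below 50%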). The note with it: HEK293-TLR3 RL24 IRF3 luciferase reporter, at 10 µM, stronger effect = higher value. On the technique in general: Reporter assays use an easily measured gene product as a stand-in for the process of interest.
Setting [13] is: measured here: cell density z-score.
The mark [14] stands for this setting: measured here: nuclear c-Myc green intensity z-score.
Setting [15] is: measured here: nuclear pErk red intensity z-score, stronger effect = higher value.

`CNC[C@H](O)c1cccc(O)c1`: the cell count in assay [1] worked out at 561. Further, the inhibition in assay [1] was 0.6% (inactive); in assay [3], -73.1% (inactive); in [5], 14.6% (inactive); in [10], -10.5% (inactive) and 0.836% (inactive); in assay [11], 11.5% (inactive); in assay [12] it was 41.6% (inactive). In assay [2], the inhibition of aggregation is 1.2% (inactive). Also, the nuclei count was found to be 89.3% in [2] and 117% in assay [3]. Moreover, the z-score in [4] (setting [13]) was 0.304; in assay [4] (setting [14]), 0.128; in assay [4] (setting [15]), -0.803. In [6], the fluorescence slope was -0.468 (inactive). Further, the NADPH fluorescence slope in assay [7] is -5e-05 (inactive). The slope in [8] is 0.00773 (inactive). The compound was classed as inactive in assay [9].

In the case of `O=C(O)Cc1cc(I)c(Oc2ccc(O)c(I)c2)c(I)c1`, in assay [1], the cell count amounted to 625. Further, the inhibition is 3.9% (inactive) in assay [1]; -92% (inactive) in [3]; 8% (inactive) in assay [5]; 22% (inactive) in assay [10]; -15.1% (inactive) in assay [11]; -273% (inactive) in assay [12]. Besides, the inhibition of aggregation in assay [2] was 12.4% (inactive). Moreover, the nuclei count in assay [2] amounted to 103%; in assay [3] it was 123%. For the same compound, the z-score in assay [4] (setting [13]) was 0.485; in assay [4] (setting [14]), -0.133; in [4] (setting [15]) it was 0.686. Also, the fluorescence slope in assay [6] was -0.541 (inactive). In addition, in assay [7], the NADPH fluorescence slope was -4.1e-05 (inactive). For the same compound, the slope in assay [8] was 0.00612 (inactive). The compound was classed as inactive in assay [9].

Take `O=C(OCC#CCSc1nnc(-c2ccccc2)o1)c1cccs1`: the cell count in assay [1] came out at 281. The inhibition in assay [1] is -2.4% (inactive); in [3] it was -178% (inactive); in assay [5], 3.66% (inactive); in assay [10], -3.45% (inactive); in [11] it was -0.522% (inactive); in [12], 1.31% (inactive). Besides, the inhibition of aggregation in [2] was 8.9% (inactive). The figures for the nuclei count in assay [2] and in assay [3] were 95.4% and 132%, respectively. For the same compound, the z-score was -0.348 in assay [4] (setting [13]), 0.84 in assay [4] (setting [14]) and 0.574 in [4] (setting [15]). The fluorescence slope in assay [6] was -0.396 (inactive). For the same compound, the NADPH fluorescence slope in assay [7] is -4e-05 (inactive). For the same compound, in assay [8], the slope was 0.00513 (inactive). For the same compound, in assay [9], the result was inactive.

Take `Nc1nc2ccc(OC(F)(F)F)cc2s1`: the cell count in assay [1] was 540. Moreover, the inhibition in assay [1] is -0.5% (inactive); in assay [3], -27.8% (inactive); in assay [5], 36.7% (inactive); in [10], 4.87% (inactive) and -11.8% (inactive); in assay [11], -14.6% (inactive); in assay [12] it was -58.1% (inactive). In assay [2], the inhibition of aggregation is -1.7% (inactive). For the same compound, the nuclei count is 86.1% in assay [2] and 107% in assay [3]. Also, the z-score in [4] (setting [13]) was 2.05; in [4] (setting [14]) it was -1.62; in assay [4] (setting [15]), -0.877. The fluorescence slope in [6] is -0.427 (inactive). The NADPH fluorescence slope in assay [7] was 2.4e-05 (inactive). The slope in [8] is 0.00474 (inactive). The call in assay [9] was inactive.

Consider `CCCCC[C@H](O)/C=C/[C@@H]1[C@@H](CCCCCCC(=O)O)[C@@H](O)C[C@H]1O`, for which, in [1], the cell count is 594. Further, the inhibition is -7.7% (inactive) in assay [1]; -80.7% (inactive) in assay [3]; 7.39% (inactive) in assay [5]; -6.66% (inactive) in assay [10]; 11.4% (inactive) in assay [11]; 33.8% (inactive) in assay [12]. In addition, in assay [2], the inhibition of aggregation was 9% (inactive). In addition, the figures for the nuclei count in assay [2] and in [3] were 106% and 114%, respectively. For the same compound, the z-score in assay [4] (setting [13]) is -0.368; in [4] (setting [14]) it was 0.536; in [4] (setting [15]), -0.971. For the same compound, the fluorescence slope in [6] is -0.458 (inactive). Moreover, the NADPH fluorescence slope in assay [7] was -4e-05 (inactive). Moreover, the slope in assay [8] was 0.00481 (inactive). Also, the compound was called inactive in [9].

In the case of `C[C@]12CC[C@@H]3c4ccc(OC(=O)c5ccccc5)cc4CC[C@H]3[C@@H]1CC[C@@H]2O`, the cell count in [1] is 623. The inhibition in assay [1] was 1.2% (inactive); in assay [3], -112% (inactive); in assay [5], -6.41% (inactive); in assay [10] it was 5.46% (inactive); in assay [11], 7.4% (inactive); in [12], 33.1% (inactive). In addition, the inhibition of aggregation in assay [2] was -35.3% (inactive). Further, the nuclei count was found to be 31.5% in [2] and 133% in assay [3]. Moreover, the z-score is -1.91 in assay [4] (setting [13]), 0.276 in assay [4] (setting [14]) and -1.27 in assay [4] (setting [15]). For the same compound, the fluorescence slope in assay [6] was -0.467 (inactive). Also, the NADPH fluorescence slope in assay [7] is -8.1e-05 (inactive). Further, in [8], the slope was 0.00784 (inactive). The result in assay [9] was inactive.

`CN(C=C1C(=O)CC(C)(C)CC1=O)CCN1CCNCC1`: the cell count in assay [1] was 624. Moreover, the inhibition is -4.9% (inactive) in [1]; -43.7% (inactive) in assay [3]; -1.98% (inactive) in assay [5]; 6.8% (inactive) in assay [10]; 14.6% (inactive) in [11]; 16.6% (inactive) in assay [12]. Further, the inhibition of aggregation in [2] is -3.7% (inactive). The nuclei count in [2] was found to be 97.1%; in assay [3] it was 121%. Moreover, the figures for the z-score in assay [4] (setting [13]), in assay [4] (setting [14]) and in assay [4] (setting [15]) were -0.672, -0.802 and 1.89, respectively. Moreover, the fluorescence slope in [6] is -0.519 (inactive). The NADPH fluorescence slope in [7] is -5.2e-05 (inactive). Further, the slope in [8] is 0.00485 (inactive). Moreover, the call in assay [9] was inactive.

With `C=C1[C@@H](C)C2[C@H](Cc3ccccc3)NC(=O)[C@]23OC(=O)CC[C@H](O)CCC[C@H](C)C/C=C/[C@H]3[C@@H]1O` (stereo not given in full), in [1], the cell count was determined as 573. For the same compound, the inhibition in assay [1] was -22.6% (inactive); in [3] it was -47.4% (inactive); in [5], 5.42% (inactive); in assay [10], -3.13% (inactive); in assay [11] it was 7.56% (inactive); in assay [12], 45.8% (inactive). For the same compound, the inhibition of aggregation in assay [2] is 25.7% (inactive). The values for the nuclei count in [2] and in [3] were 42.3% and 104%, respectively. In addition, the z-score was -1.85 in assay [4] (setting [13]), 0.937 in [4] (setting [14]) and 1.72 in [4] (setting [15]). Besides, the fluorescence slope in [6] is -0.464 (inactive). In assay [7], the NADPH fluorescence slope was -6.3e-05 (inactive). The slope in [8] was 0.00486 (inactive). For the same compound, the call in assay [9] was inactive.

Turning to `COc1ccc(C2CNC(=O)C2)cc1OC1CCCC1` (stereo not given), the cell count in assay [1] came out at 595. For the same compound, the inhibition was -1.7% (inactive) in [1]; -59.8% (inactive) in [3]; 3.45% (inactive) in assay [5]; 0.165% (inactive) and 12.7% (inactive) in assay [10]; 15.5% (inactive) in assay [11]; 0.301% (inactive) in [12]. In addition, the inhibition of aggregation in assay [2] was -10.3% (inactive). Besides, the nuclei count in assay [2] was 97.8%; in assay [3], 124%. Besides, the z-score is -1.08 in assay [4] (setting [13]), -0.0715 in assay [4] (setting [14]) and 0.178 in assay [4] (setting [15]). Also, the fluorescence slope in assay [6] was -0.507 (inactive). Also, the NADPH fluorescence slope in assay [7] is -0.000115 (inactive). In [8], the slope was 0.00579 (inactive). The compound was called inactive in [9].

On to `CSc1ccc2c(c1)N(CCC1CCCCN1C)c1ccccc1S2` (stereo not given), for which, in assay [1], the cell count came to 643. Further, the inhibition was -2.7% (inactive) in assay [1]; -54.8% (inactive) in assay [3]; -4.44% (inactive) in assay [5]; 77.2% (active) and 160% (active) in [10]; 32% (inactive) in assay [11]; 30% (inactive) in assay [12]. The inhibition of aggregation in assay [2] was 4.7% (inactive). Moreover, the results for the nuclei count in [2] and in assay [3] were 89.1% and 119%, respectively. For the same compound, the z-score in assay [4] (setting [13]) was determined as 0.315; in assay [4] (setting [14]), 3.44; in assay [4] (setting [15]), 1.46. Moreover, the fluorescence slope in [6] is -0.555 (inactive). Besides, the NADPH fluorescence slope in [7] was -5.2e-05 (inactive). Moreover, the slope in assay [8] was 0.00348 (inactive). Besides, the result in assay [9] was inactive.

The inhibition is the relative decrease from the control value, in per cent.
